Data taken from PubChem BioAssay (NCATS).
Records with an inconclusive call do not appear. Unmarked numbers belong to inactive results. Calls of active or inactive are those of the source. Calls come from the whole dose curve; as a rule, active = well fitted inhibition curve with a large enough effect; inconclusive = small, poorly fitted or top-dose-only effect; inactive = flat fitted curve, though single readings scatter.

test system: Zika virus NS2B-NS3 protease; test: Primary screen GU AMC qHTS for Zika virus inhibitors (AID 1347154); conditions: Zika NS2B-NS3 unlinked protease, AMC fluorogenic substrate; series mostly up to 54.1 µM; activity change, negative = inhibition: at the top concentration; note: nearly all actives have a fitted effect of over 70% in size;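 for activity change, negative = inhibition: 0% = no-inhibitor control and -100% = no-enzyme control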
Summary of the method: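 Unlinked Zika NS2B hydrophilic domain/NS3 protease domain noncovalent complex (25 nM final) in 10 mM Tris-HCl pH 8.0, 0.01% Tween 20, with AMC peptide substrate. Fluorescence (ex 340, em 450 nm) change over 15 min, room temperature; percent inhibition fitted to 4-parameter Hill equation.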
Potency is the fitted concentration of half-maximal effect.

| Structure (SMILES) | activity change, negative = inhibition | Potency |
| --- | --- | --- |
| O=C(CCN1CCN2CCCC2C1)N1c2ccccc2Sc2ccc(Cl)cc21 (stereo unspecified) | -0.561% [at 25.8 µM] |  |
| CN1CCN(C2=Nc3cc(F)ccc3Cc3ccccc32)CC1 |  | inactive |
| OCc1ccccn1 | 1.33% |  |
| O=C1c2cccc3c2[C@H](CCC3)CN1[C@@H]1CN2CCC1CC2 | -4.94% |  |
| O=C(O)CCc1nc2ccccc2[nH]1 | 2.14% |  |
| N[C@H](C(=O)O)[C@@H](O)c1ccc(O)c(O)c1 |  | 12.8 µM (active) |
| CCN(CC)CCOC(=O)C(Cc1cccc2ccccc12)CC1CCCO1 (stereo unspecified) | -0.791% |  |
| CCOC(=O)Nc1ccc2c(c1)N(C(=O)CCN1CCOCC1)c1ccccc1S2 | 0.0408% |  |
| CCN(CC)CCOc1ccccc1C(=O)CCc1ccccc1 | 4.34% |  |
| COC(=O)C(c1ccccc1Cl)N1CCc2sccc2C1 (stereo unspecified) |  | inactive |
| CN1CCN(CCC(=O)N2c3ccccc3Sc3ccc(C(F)(F)F)cc32)CC1 | -1.16% |  |
| COc1cc(C)nc(-n2nc(C)cc2OC)n1 | -2.4% |  |
| COc1cc(O)c(C(=O)c2ccccc2)cc1S(=O)(=O)O | -0.586% |  |
| O=C(Nc1ncc([N+](=O)[O-])s1)c1cccs1 | -5.8% |  |
| Cc1ncc(CO)c(C=O)c1O |  | 14.4 µM (active) |
| C#C[C@]1(O)CC[C@H]2[C@@H]3CCC4=CC(=O)CC[C@@H]4[C@H]3CC[C@@]21CC | -1.04% |  |
| O=C1C(O)=C(O)C(=O)C(O)=C1O | -2.72% |  |
| COc1cc(C(=S)N2CCOCC2)ccc1O | -4.72% |  |
| CCc1ccc(C(=O)C(C)CN2CCCCC2)cc1 (stereo unspecified) | 9.42% |  |
| CCC(Cc1c(I)cc(I)c(N)c1I)C(=O)O (stereo unspecified) | -8.93% |  |
| CC(C)[C@@H]1CC[C@@H](C)CC1=O | -9.92% |  |
